Experimental data: PubChem BioAssay AID1159580 (chemical genetic matrix, 2015)
Where “and” joins values, the source holds several entries; their conditions need not be identical. Identical values can stand only once. Out of some 5,500 compounds screened, about 2,000 (36%) were called active. Inconclusive results (about 18%) are left out. Some of the results follow. Unmarked numbers belong to inactive results. Cut-off read from the data, not from the text of the source: active = normalized growth mostly below about 0.91 (no sharp cut-off); inconclusive = no clear call, values can overlap the other calls; inactive = mostly above about 0.92.

Assay: chemical genetic growth profiling, strain panel (AID 1159580);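 note: tested at 20 µM; growth read once vehicle control cultures reached saturation at 30 °C; 1 = growth at the plate median or of vehicle wells; lower values mean less growth of the strain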
Details: S. cerevisiae deletion strains, growth OD

O=C1[C@H](CCC(O)c2ccc(F)cc2)[C@@H](c2ccc(O)cc2)N1c1ccc(F)cc1 (stereo partly specified)
normalized growth (locus YAL013W, strain DEP1, hits give low values): 0.988
normalized growth (locus YAL021C, strain ccr4, hits give low values): 0.999
normalized growth (locus YAL026C, strain drs2, hits give low values): 0.976
normalized growth (locus YAL030W, strain snc1, hits give low values): 0.968
normalized growth (locus YBL061C, strain skt5, hits give low values): 0.973
normalized growth (locus YBR009C, strain hhf1, hits give low values): 0.981
normalized growth (locus YBR021W, strain FUR4, hits give low values): 0.962
normalized growth (locus YBR023C, strain chs3, hits give low values): 0.979
normalized growth (locus YBR171W, strain sec66, hits give low values): 0.95
normalized growth (locus YBR229C, strain ROT2, hits give low values): 0.99
normalized growth (locus YBR231C, strain swc5, hits give low values): 0.976
normalized growth (locus YBR279W, strain paf1, hits give low values): 0.987
normalized growth (locus YCL011C, strain gbp2, hits give low values): 0.995
normalized growth (locus YCL016C, strain dcc1, hits give low values): 0.992
normalized growth (locus YCL029C, strain bik1, hits give low values): 0.968
normalized growth (locus YCL069W, strain vba3, hits give low values): 0.97
normalized growth (locus YCR088W, strain abp1, hits give low values): 0.967
normalized growth (locus YDL005C, strain med2, hits give low values): 0.956
normalized growth (locus YDL035C, strain GPR1, hits give low values): 0.989
normalized growth (locus YDL040C, strain nat1, hits give low values): 0.979
normalized growth (locus YDL074C, strain BRE1, hits give low values): 0.985
normalized growth (locus YDL101C, strain DUN1, hits give low values): 0.985
normalized growth (locus YDL134C, strain PPH21, hits give low values): 0.988
normalized growth (locus YDL185W, strain tfp1, hits give low values): 0.966
normalized growth (locus YDL192W, strain arf1, hits give low values): 0.977
normalized growth (locus YDR001C, strain nth1, hits give low values): 0.976
normalized growth (locus YDR069C, strain doa4, hits give low values): 0.966
normalized growth (locus YDR101C, strain arx1, hits give low values): 0.981
normalized growth (locus YDR137W, strain rgp1, hits give low values): 1.01
normalized growth (locus YDR150W, strain NUM1, hits give low values): 0.986
normalized growth (locus YDR159W, strain sac3, hits give low values): 0.931
normalized growth (locus YDR162C, strain NBP2, hits give low values): 1
normalized growth (locus YDR195W, strain ref2): 0.915
normalized growth (locus YDR297W, strain sur2, hits give low values): 0.988
normalized growth (locus YDR318W, strain mcm21, hits give low values): 0.98
normalized growth (locus YDR334W, strain swr1, hits give low values): 0.983
normalized growth (locus YDR335W, strain msn5, hits give low values): 0.959
normalized growth (locus YDR388W, hits give low values): 0.972
normalized growth (locus YDR392W, strain spt3, hits give low values): 1.03
normalized growth (locus YDR502C, strain sam2, hits give low values): 0.98
normalized growth (locus YEL003W, strain gim4, hits give low values): 0.975
normalized growth (locus YEL037C, strain rad23, hits give low values): 0.957
normalized growth (locus YEL061C, strain CIN8 (second series), hits give low values): 0.966
normalized growth (locus YEL061C, strain CIN8, hits give low values): 0.993
normalized growth (locus YER015W, strain faa2, hits give low values): 0.99
normalized growth (locus YER016W, strain bim1, hits give low values): 0.968
normalized growth (locus YER110C, hits give low values): 0.971
normalized growth (locus YER111C, strain swi4, hits give low values): 0.969
normalized growth (locus YER155C, strain BEM2 (second series), hits give low values): 0.973
normalized growth (locus YER155C, strain BEM2, hits give low values): 1
normalized growth (locus YER167W, strain BCK2, hits give low values): 0.986
normalized growth (locus YFR010W, strain ubp6, hits give low values): 0.951
normalized growth (locus YGL078C, strain dbp3, hits give low values): 0.976
normalized growth (locus YGL086W, strain mad1, hits give low values): 0.984
normalized growth (locus YGL167C, strain pmr1, hits give low values): 0.965
normalized growth (locus YGL173C, strain kem1, hits give low values): 0.979
normalized growth (locus YGL227W, strain vid30, hits give low values): 0.974
normalized growth (locus YGL240W, strain doc1, hits give low values): 0.978
normalized growth (locus YGL248W, strain PDE1, hits give low values): 0.991
normalized growth (locus YGL253W, strain hxk2, hits give low values): 0.908 (active)
normalized growth (locus YGR078C, strain PAC10, hits give low values): 1
normalized growth (locus YGR135W, strain pre9, hits give low values): 0.972
normalized growth (locus YGR229C, strain SMI1, hits give low values): 1.01
normalized growth (locus YGR252W, strain gcn5, hits give low values): 1.01
normalized growth (locus YHR013C, strain ard1, hits give low values): 0.951
normalized growth (locus YHR027C, strain rpn1, hits give low values): 0.972
normalized growth (locus YHR030C, strain SLT2, hits give low values): 0.983 and 0.956
normalized growth (locus YHR079C, strain IRE1 (second series), hits give low values): 0.96
normalized growth (locus YHR079C, strain IRE1, hits give low values): 0.961
normalized growth (locus YHR094C, strain hxt1, hits give low values): 0.977
normalized growth (locus YHR129C, strain ARP1, hits give low values): 0.987
normalized growth (locus YHR142W, strain chs7, hits give low values): 0.901
normalized growth (locus YHR200W, strain rpn10, hits give low values): 0.974
normalized growth (locus YIL066C, strain RNR3, hits give low values): 0.985
normalized growth (locus YIL073C, strain SPO22, hits give low values): 0.961
normalized growth (locus YIL125W, strain kgd1, hits give low values): 0.99
normalized growth (locus YIR030C, strain dcg1, hits give low values): 0.967
normalized growth (locus YJL092W, strain hpr5, hits give low values): 0.972
normalized growth (locus YJL095W, strain BCK1 (second series), hits give low values): 0.975
normalized growth (locus YJL095W, strain BCK1, hits give low values): 0.98 and 1
normalized growth (locus YJL115W, strain asf1, hits give low values): 0.983
normalized growth (locus YJL129C, strain trk1, hits give low values): 0.877
normalized growth (locus YJL134W, strain LCB3, hits give low values): 0.989
normalized growth (locus YJL154C, strain vps35, hits give low values): 0.974
normalized growth (locus YJL164C, strain tpk1, hits give low values): 0.981
normalized growth (locus YJL166W, strain qcr8, hits give low values): 0.952
normalized growth (locus YJL168C, strain set2, hits give low values): 0.965
normalized growth (locus YJL187C, strain SWE1 (second series), hits give low values): 0.979
normalized growth (locus YJL187C, strain SWE1, hits give low values): 0.975
normalized growth (locus YJR043C, strain POL32, hits give low values): 0.985
normalized growth (locus YJR066W, strain TOR1, hits give low values): 0.929
